Here are results for nine molecules from PubChem BioAssay (NCI).

Common to all, as to assay: NCI-60 one-dose screen, 48 h (100 = growth as untreated, 0 = no growth, -100 = all killed)
Common to all, as to settings: 10 µM unless noted

Experiment [1] relates to DU-145 prostate.
For experiment [2], the system named is K-562 leukemia.
The test system of experiment [3] is MALME-3M melanoma.
In experiment [4] the test system is MDA-MB-231 breast.
Experiment [5] has as its system SF-268 CNS.
Experiment [6] relates to SF-295 CNS.
Experiment [7] deals with SF-539 CNS.
Experiment [8] deals with UACC-257 melanoma.
In experiment [9] the test system is M14 melanoma.
Experiment [10] has as its system HCT-15 colon.
The test system of experiment [11] is HT29 colon.
The subject of experiment [12] is SNB-75 CNS.
Experiment [13] has as its system SNB-19 CNS.
In experiment [14] the test system is U251 CNS.
Experiment [15] deals with PC-3 prostate.
Experiment [16] concerns SK-MEL-5 melanoma.
The subject of experiment [17] is UACC-62 melanoma.
Experiment [18] has as its system SK-MEL-28 melanoma.
The subject of experiment [19] is RXF 393 renal.
In experiment [20] the test system is LOX IMVI melanoma.

Compounds without any hit were thinned out: in the full panel of roughly 83,000, 20% have a hit.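 How to read the values: 0–100, growth inhibition (40 = 60% inhibited); 0, no net growth; -100 to 0, cell death (-40 = 40% of starting cells died; -100 = all dead).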 Values without a mark were called inactive. The source made the active and inactive calls. How the source made its calls: active means growth percent below 10; inactive means the rest.

As for `Cn1c2ccccc2c2nnc(N/N=C/c3ccccn3)nc21`, the growth was 13.7% in experiment [1]; 10.2% in experiment [2]; -34.1% (active) in experiment [3]; 56.2% in experiment [4]; 6.74% (active) in experiment [5]; -25.3% (active) in experiment [6]. Further, the growth is -35.9% (active) in [7]; 7.22% (active) in experiment [8]; -42.1% (active) in experiment [9]; 27.6% in experiment [10]; 37% in experiment [11]; 31% in experiment [12]. Moreover, the growth is 26.1% in [13]; 14.2% in [14]; 28.4% in experiment [15]; -44.1% (active) in experiment [16]; -6.2% (active) in [17]; 18.5% in experiment [18].

In the case of `N#CSCc1ccc(Cl)c(CSC#N)c1`, the growth is 16.4% in experiment [1]; 15.2% in experiment [2]; 63.7% in experiment [3]; 45.4% in experiment [4]; 5.61% (active) in experiment [19]; 36.4% in experiment [5]. The growth was 70.7% in experiment [6]; 15.2% in experiment [7]; 83.1% in [8]; 9.39% (active) in [9]; 18% in [10]; 6.14% (active) in [11]. Besides, the growth was 25.4% in [12]; 61.5% in experiment [13]; 61% in [14]; 19.8% in experiment [16]; 57.3% in [17]; 68.6% in [18].

On to `CCCCCCCCCCCCCCCCOP(=O)([O-])OCC[N+](C)(C)C`, for which the growth in [1] was 82.2%; in [2] it was 64.6%; in experiment [3], 74.1%; in [4] it was 36.8%; in [19] it was -32.1% (active); in [5], 32.5%. For the same molecule, the growth in experiment [6] was 28%; in experiment [7] it was 55.9%; in experiment [8] it was 76.7%; in experiment [9] it was -10.6% (active); in experiment [10], 1.44% (active); in experiment [11], -14% (active). Moreover, the growth was 44.2% in experiment [12]; -13.3% (active) in [13]; 8.3% (active) in [14]; 59.1% in [16]; 37.6% in experiment [17]; 27.8% in [20]. For the same molecule, in experiment [18], the growth is 98.3%.

For `CNc1ccc2c(c1)c1ccccc1n2C`, the growth in [1] was 102%; in experiment [2], 105%; in [3] it was 106%; in [4], 98.5%; in [19], 113%; in experiment [5] it was 95.1%. Also, the growth in experiment [6] was 98.7%; in experiment [7], 98.1%; in [8], 107%; in experiment [9], 116%; in [10], 104%; in [11], 115%. Also, the growth was 98.7% in experiment [12]; 111% in [13]; 95.9% in experiment [14]; 101% in [16]; 100% in [17]; 99.9% in experiment [20]. The growth in [18] is 117%.

On to `NC1=CC(=O)c2ccccc2C1=O`, for which the growth was 63.8% in experiment [1]; 92.6% in experiment [2]; 38.8% in experiment [3]; 82.1% in [4]; 100% in [19]; 95.6% in experiment [5]. Further, the growth in experiment [6] is 69%; in experiment [7] it was 106%; in experiment [8], 69%; in experiment [9], 83%; in experiment [10], 61.5%; in experiment [11], 94.7%. The growth in [12] is 89.2%; in experiment [13], 96.3%; in experiment [14], 66.7%; in [16] it was 22.9%; in experiment [17] it was 60.8%; in [20] it was 24.5%. The growth in experiment [18] is 103%.

As for `Cc1cc(C(C)(CC(C)C)c2ccc(O)c(C)c2)ccc1O`, the growth is 112% in experiment [1]; 97.1% in experiment [2]; 109% in experiment [3]; 88% in experiment [4]; 93% in experiment [19]; 104% in [5]. In addition, the growth in [6] is 97.8%; in experiment [7], 96.6%; in experiment [8], 84.8%; in [9], 94.2%; in experiment [10] it was 85.5%; in experiment [11], 98.7%. Besides, the growth in [12] was 75.8%; in experiment [13], 109%; in experiment [14] it was 94.3%; in experiment [16], 97.5%; in experiment [17] it was 71.1%; in experiment [18], 114%.

Take `O=C(Nc1cccc(Br)c1)Oc1ccc(Cl)c2cccnc12`: the growth in experiment [1] was 42.2% [100 µM]; in experiment [2], 10.4% [100 µM]; in experiment [3], 27% [100 µM]; in experiment [4] it was 20.1% [100 µM]; in [19], 51.6% [100 µM]; in experiment [5], 16.4% [100 µM]. Further, the growth in experiment [6] was 12.1% [100 µM]; in [7] it was 9.36% [100 µM] (active); in [8], 7.32% [100 µM] (active); in experiment [9], 8.2% [100 µM] (active); in experiment [10], 10.9% [100 µM]; in experiment [11], 70.5% [100 µM]. In addition, the growth was 3.16% [100 µM] (active) in experiment [12]; 27.8% [100 µM] in [13]; 20.2% [100 µM] in experiment [14]; 9.3% [100 µM] (active) in experiment [16]; -30.4% [100 µM] (active) in [17]; 4.16% [100 µM] (active) in experiment [20]. The growth in [18] was 25% [100 µM].

For `S=C(NCCNC(=S)[S][Sn]([c]1ccccc1)([c]1ccccc1)[c]1ccccc1)[S][Sn]([c]1ccccc1)([c]1ccccc1)[c]1ccccc1`, the growth in experiment [1] is -96.1% (active); in experiment [3] it was -70.4% (active); in [4], -82.1% (active); in [19], -99.7% (active); in experiment [5], -90.9% (active); in [6], -83.5% (active). Moreover, the growth in experiment [7] is -81.7% (active); in experiment [8] it was -100% (active); in experiment [9] it was -94% (active); in [10] it was -73.8% (active); in [11], -93.1% (active); in [12], -60.8% (active). Moreover, the growth in experiment [13] is -92.8% (active); in experiment [14], -100% (active); in [16] it was -100% (active); in experiment [17], -64.1% (active); in experiment [20] it was -86.5% (active); in [18], -98.8% (active).

Consider `COc1ccccc1/C=C\C(=O)c1ccccc1`, for which the growth in experiment [1] was 94.7%; in experiment [2] it was 13%; in [3] it was 78.9%; in experiment [4], 84.8%; in experiment [19] it was 85.5%; in [5] it was 96.1%. Besides, the growth in experiment [6] was 94.2%; in experiment [7] it was 92.4%; in [8] it was 82.2%; in experiment [9] it was 78.5%; in experiment [10] it was 70.2%; in experiment [11], 41.9%. Besides, the growth is 77.8% in experiment [12]; 79.4% in experiment [13]; 45.6% in [14]; 72.3% in [16]; 77.2% in experiment [17]; 28.6% in experiment [20]. Besides, in experiment [18], the growth is 94.9%.
